# Measured values from the supplement of paper PMC8728848.
# The entries come from a sample that favours the strongest signals as a whole.
# Assays:
# Test in all cases: glycan array binding signal (z-score within array); higher = stronger binding
# Details in all cases: glycan notation: IUPAC condensed, linker removed
# [1] = target: Fuc(a1-2)Gal(b1-3)[Fuc(a1-4)]GlcNAc(b1-2)Man(a1-3)[Fuc(a1-2)Gal(b1-3)[Fuc(a1-4)]GlcNAc(b1-2)Man(a1-6)]Man(b1-4)GlcNAc(b1-4)GlcNAc
# Method in brief: (§1)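 The binding signal is a Z-score computed within each array. Data were drawn from 3228 arrays in the Consortium for Functional Glycomics database, restricted to those with a known protein sequence. Scores were averaged over arrays of the same protein sequence at different concentrations or buffers, and over linkers, and negative values can be taken as non-binding.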
# [2] = target: Fuc(a1-2)Gal(b1-3)[Fuc(a1-4)]GlcNAc(b1-3)[Gal(b1-4)GlcNAc(b1-6)]Gal(b1-4)Glc
# Method in brief: as §1
# [3] = target: Fuc(a1-2)Gal(b1-4)GlcNAc(b1-3)Gal(b1-4)GlcNAc(b1-3)Gal(b1-4)GlcNAc
# Method in brief: as §1
# [4] = target: Fuc(a1-2)[Gal(a1-3)]Gal(b1-4)GlcNAc(b1-2)Man(a1-3)[Fuc(a1-2)[Gal(a1-3)]Gal(b1-4)GlcNAc(b1-2)Man(a1-6)]Man(b1-4)GlcNAc(b1-4)[Fuc(a1-6)]GlcNAc
# Method in brief: as §1
# [5] = target: Fuc(a1-2)[Gal(a1-3)]Gal(b1-4)[Fuc(a1-3)]GlcNAc
# Method in brief: as §1
# [6] = target: Fuc(a1-3)[Gal(b1-4)]Glc6S
# Method in brief: as §1
# [7] = target: Fuc(a1-3)[Gal(b1-4)]GlcNAc(b1-4)Gal(b1-4)[Fuc(a1-3)]GlcNAc(b1-4)Gal(b1-4)[Fuc(a1-3)]GlcNAc
# Method in brief: as §1
# Fuc(a1-4)GlcNAc = target: Fuc(a1-4)GlcNAc
# Method in brief: as §1
# [8] = target: Gal(a1-4)Gal(b1-3)GlcNAc(b1-2)Man(a1-3)[Gal(a1-4)Gal(b1-3)GlcNAc(b1-2)Man(a1-6)]Man(b1-4)GlcNAc(b1-4)GlcNAc
# Method in brief: as §1
# Gal(a1-4)Gal(b1-4)Glc = target: Gal(a1-4)Gal(b1-4)Glc
# Method in brief: as §1
# Gal(b1-3)Gal(b1-4)GlcNAc = target: Gal(b1-3)Gal(b1-4)GlcNAc
# Method in brief: as §1
# [9] = target: Gal(b1-4)GlcNAc(b1-2)[Gal(b1-4)GlcNAc(b1-6)]Man(a1-6)[Gal(b1-4)GlcNAc(b1-2)Man(a1-3)]Man(b1-4)GlcNAc(b1-4)GlcNAc
# Method in brief: as §1
# [10] = target: Gal(b1-4)GlcNAc(b1-3)[Gal(b1-4)GlcNAc(b1-6)]Gal(b1-4)GlcNAc
# Method in brief: as §1
# [11] = target: Gal(b1-4)GlcNAc(b1-3)[Gal(b1-4)GlcNAc(b1-6)]GalNAc
# Method in brief: as §1
# Gal6S(b1-4)Glc6S = target: Gal6S(b1-4)Glc6S
# Method in brief: as §1
# [12] = target: GalNAc(a1-3)Fuc(a1-2)Gal(b1-4)GlcNAc(b1-3)[GalNAc(a1-3)Fuc(a1-2)Gal(b1-4)GlcNAc(b1-6)]GalNAc
# Method in brief: as §1
# [13] = target: GalNAc(b1-3)Gal(a1-6)Gal(b1-4)Glc
# Method in brief: as §1
# GalNAc(b1-3)GalNAc = target: GalNAc(b1-3)GalNAc
# Method in brief: as §1
# [14] = target: Glc(a1-6)Glc(a1-6)Glc(a1-6)Glc
# Method in brief: as §1
# GlcA(b1-3)Gal = target: GlcA(b1-3)Gal
# Method in brief: as §1
# [15] = target: GlcNAc(b1-3)Gal(b1-3)GalNAc
# Method in brief: as §1
# GlcNAc(b1-3)GalNAc = target: GlcNAc(b1-3)GalNAc
# Method in brief: as §1
# [16] = target: GlcNAc(b1-3)[GlcNAc(b1-6)]GalNAc
# Method in brief: as §1
# GlcNAc(b1-4)GlcNAc = target: GlcNAc(b1-4)GlcNAc
# Method in brief: as §1
# GlcNAc3Prop(b1-4)GlcNAc = target: GlcNAc3Prop(b1-4)GlcNAc
# Method in brief: as §1
# [17] = target: Man(a1-2)Man(a1-3)[Man(a1-2)Man(a1-6)]Man(a1-6)[Man(a1-2)Man(a1-2)Man(a1-3)]Man(b1-4)GlcNAc(b1-4)GlcNAc
# Method in brief: as §1
# [18] = target: Neu5Ac(a2-3)Gal(b1-3)GalNAc(b1-4)[Neu5Ac(a2-3)]Gal(b1-4)Glc
# Method in brief: as §1
# [19] = target: Neu5Ac(a2-3)Gal(b1-3)GlcNAc
# Method in brief: as §1
# [20] = target: Neu5Ac(a2-3)Gal(b1-3)GlcNAc6S
# Method in brief: as §1
# [21] = target: Neu5Ac(a2-3)Gal(b1-3)[Neu5Ac(a2-6)]GalNAc
# Method in brief: as §1
binder,measurement,setting,value
"SefD (Salmonella enterica), Q9L6K6 (protein) GAYIIRGQNNSAHKLRIRIGGEDWQPDNSGIGMVSHSDFTNEFNIYYFGNGDIPVDTYLISIYATEIEL",glycan array binding signal (z-score),[1],-0.362
same,glycan array binding signal (z-score),[2],5.83
same,glycan array binding signal (z-score),[3],-0.043
same,glycan array binding signal (z-score),[4],-0.413
same,glycan array binding signal (z-score),[5],-0.401
same,glycan array binding signal (z-score),[6],-0.328
same,glycan array binding signal (z-score),[7],-0.46
same,glycan array binding signal (z-score),Fuc(a1-4)GlcNAc,2.37
same,glycan array binding signal (z-score),[8],-0.091
same,glycan array binding signal (z-score),Gal(a1-4)Gal(b1-4)Glc,-0.442
same,glycan array binding signal (z-score),Gal(b1-3)Gal(b1-4)GlcNAc,2.24
same,glycan array binding signal (z-score),[9],0.127
same,glycan array binding signal (z-score),[10],-0.614
same,glycan array binding signal (z-score),[11],-0.441
same,glycan array binding signal (z-score),Gal6S(b1-4)Glc6S,-0.435
same,glycan array binding signal (z-score),[12],5.38
same,glycan array binding signal (z-score),[13],-0.631
same,glycan array binding signal (z-score),GalNAc(b1-3)GalNAc,-0.05
same,glycan array binding signal (z-score),[14],-0.319
same,glycan array binding signal (z-score),GlcA(b1-3)Gal,-0.456
same,glycan array binding signal (z-score),[15],-0.29
same,glycan array binding signal (z-score),GlcNAc(b1-3)GalNAc,-0.427
same,glycan array binding signal (z-score),[16],-0.43
same,glycan array binding signal (z-score),GlcNAc(b1-4)GlcNAc,0.15
same,glycan array binding signal (z-score),GlcNAc3Prop(b1-4)GlcNAc,6.32
same,glycan array binding signal (z-score),[17],-0.324
same,glycan array binding signal (z-score),[18],-0.395
same,glycan array binding signal (z-score),[19],-0.336
same,glycan array binding signal (z-score),[20],-0.237
same,glycan array binding signal (z-score),[21],2.7
